Hits are enriched below; roughly 19% of the tested compounds scored in any of these assays.
DT40 TDP1 no CPT: qHTS for Inhibitors of human tyrosyl-DNA phosphodiesterase 1 (TDP1): qHTS in cells in absence of CPT; DT40 Tdp1-/- hTDP1 cells, no CPT, ATP luminescence, 48 h; hit rate 15% among 420,000; Potency, µM (top dose mostly 46.2 µM), inactives show at the top dose activity change, negative = growth inhibition, actives largely listed as inhibitors; further: potency means the concentration at half of the fitted maximal effect; nearly all actives have a fitted effect of over 55% in size
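Readout: luminescence from CellTiter-Glo after 30 min in the dark at RT. Cells: DT40 Tdp1-/- with stable hTDP1, 400/well. Exposure: compounds alone, ≥48 hr, 37 °C.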
TDP1 cell CPT: qHTS for Inhibitors of human tyrosyl-DNA phosphodiesterase 1 (TDP1): qHTS in cells in presence of CPT; AID 686979, 2013; chicken DT40 Tdp1-/-;hTDP1 cells + 20 nM CPT, ATP luminescence, 48 h; hit rate 12% among 420,000; Potency, µM (doses to about 46.2 µM), without a hit: at the highest dose activity change, negative = growth inhibition, hits mostly inhibitors; further: potency means the concentration at half of the fitted maximal effect; nearly all actives have a fitted effect of over 55% in size
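Chicken DT40 Tdp1-/- cells stably complemented with human TDP1 were seeded at 400 cells/well in medium containing 20 nM camptothecin, exposed to pin-transferred compounds, and grown at 37 °C for at least 48 hr. Viability was read as ATP luminescence.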
IL-1B inflam inh: qHTS for Inhibitors of Inflammasome Signaling: IL-1-beta AlphaLISA Primary Screen; THP-1 LPS/ATP IL-1B secretion, AlphaLISA, 16 h; active compounds read low; activity change, % at 57.5 µM; hit rate 4.7% among 360,000; in the data active means activity change below about -50%; inconclusive means mostly about -30% to -49%
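THP-1 cells pretreated 1 hr with compounds (up to 57.5 uM final), then stimulated with LPS (250 ng/mL final) plus ATP (1.25 mM final); secreted IL-1B measured by AlphaLISA after 16 hr, decreased signal indicating inhibition.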
HT1080NT lethal: qHTS for induction of synthetic lethality in tumor cells producing 2HG: qHTS for the HT-1080-NT fibrosarcoma cell line. Potency, µM (series often up to 46.1 µM), for the others: at the top dose activity, negative = less viability, most hits filed as cytotoxic. AID 686970, 2013. hit rate 1.6% among 360,000. HT-1080-NT fibrosarcoma viability, CellTiter-Glo ATP luminescence, 48 h;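 further: NT is the 2HG producing partner of a matched IDH1 knockdown line; potency means the concentration at half of the fitted maximal effect; 0% = DMSO-treated cells and -100% = media-only wells without cells; nearly all actives have a fitted effect of over 55% in size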
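HT-1080-NT fibrosarcoma cells (2HG-overproducing), 750 cells/well in RPMI with 5% FBS, dosed after 2 h and incubated 48 h at 37C. CellTiter-Glo luminescence normalized to DMSO and no-cell wells; concentration-response curves fitted and classed.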
HT1080 IDH1KD tx: qHTS for induction of synthetic lethality in tumor cells producing 2HG: qHTS for the HT-1080-IDH1KD cell line | HT-1080 IDH1 knockdown viability, ATP luminescence, 48 h | Potency, µM (highest dose often 46.1 µM), for inactives: at the highest dose activity, negative = toxicity, most hits filed as cytotoxic | hit rate 2% among 360,000;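 further: potency means the concentration at half of the fitted maximal effect; 0% = DMSO wells and -100% = cell-free medium wells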
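After a 2 h attachment period, IDH1KD HT-1080 cells took pin-transferred compound for 48 h at 37 °C; ATP-based luminescence after 10 min room-temperature reagent incubation reported viability.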
uPA surface inh: qHTS for Inhibitors of Cell Surface uPA Generation. cell surface uPA generation assay, qHTS. Potency, µM (series often up to 38.3 µM), inactives show at the highest dose activity change, negative = inhibition, most hits filed as inhibitors. hit rate 0.31% among 330,000; active means well fitted inhibition curve with a large enough effect; inconclusive means small, poorly fitted or top-dose-only effect; inactive means no such curve, though single readings can be large or run the other way; tested in mouse RAW 264.7 cells; further: potency means the concentration at half of the fitted maximal effect; nearly all actives have a fitted effect of over 55% in size
* marks the source's active call; other numbers are inactive results; i = inactive; ? = inconclusive; nt = no result given. Unless noted, the call rests on the fitted dose curve; in most records, active means well fitted curve in the direction sought with a large enough effect; inconclusive means small, poorly fitted or top-dose-only effect, or another doubt; inactive means no such curve, though single readings can be large; an effect the other way counts as inactive or inconclusive. Unless noted, on the % scale 0 is the no-effect control and ±100 the full control effect.

SMILES	DT40 TDP1 no CPT	TDP1 cell CPT	IL-1B inflam inh	HT1080NT lethal	HT1080 IDH1KD tx	uPA surface inh
CC(=O)c1cccc(NC(=O)CSc2nnc3ccc(-c4ccc(C)cc4)nn23)c1	-10%	-29%	nt	nt	nt	nt
CC(C)(C)NCc1ccccc1OCc1cccs1	-23%	-27%	?	4%	-4%	-13%
Fc1ccc(-c2nc3nc4ccccc4nc3n2Cc2ccco2)cc1	?	?	-2	-4%	-1%	-1%
O=C(Nc1cccc(C(F)(F)F)c1)c1csc([C@H]2C[C@H](O)[C@@H](CO)O2)n1	?	?	2	3%	0%	nt
COc1ccccc1N(CC(O)Cn1ccnc1C)S(=O)(=O)c1ccccc1 (configuration not stated)	-16%	-10%	-12	9%	14%	0%
COC(=O)c1cc(C)ccc1OCc1ccc([N+](=O)[O-])cc1	-2%	7%	-12	1%	-2%	-13%
COC(=O)c1ccccc1-c1ccc(C(c2c(C)[nH][nH]c2=O)c2c(C)[nH][nH]c2=O)o1	21µM*	?	?	?	?	-6%
CC1(C)OC(=O)C2=C(C[C@@H](CCC(F)(F)F)O[C@H]2c2ccc(F)cc2)O1	5%	5%	-5	3%	11%	nt
COc1ccc(NC(=S)NCCc2c[nH]c3ccccc23)cc1	?	?	-17	2%	2%	7%
CCCCCN(CCCCC)c1ccc(/C=C/c2ccnc3ccccc23)cc1	13µM*	?	nt	nt	nt	nt
COc1ccc(C(C)=O)cc1CSc1ccc(S(=O)(=O)N2CCCCC2)cn1	16µM*	?	0	-11%	0%	18%
Cc1ccccc1NN=Nc1nc2c([nH]1)c(=O)n(C)c(=O)n2C	-19%	-17%	-2	-5%	-7%	3%
Cc1ccccc1Cn1c(CN2CCC(C(=O)NCCN(C)C)CC2)cc2ccccc21	4.1µM*	3.3µM*	nt	nt	nt	nt
CC(C)(C)NC(=O)CN(C(=O)c1snc(C(=O)NC2CCCCC2)c1N)c1ccccc1F	21µM*	?	?	-11%	-15%	-10%
CCCCOc1ccc(N(CC(=O)NC2CCCCC2)C(=O)c2snc(C(N)=O)c2N)cc1	16µM*	?	16	21%	23%	nt
CC(C)(C)NC(=O)C(c1ccc(-c2ccccc2)cc1)N(C[C@H]1CC[C@@H]([C@@H]2CC[C@H](CO)O2)O1)C(=O)c1ccc(C(C)(C)C)cc1 (some centres not stated)	21µM*	?	?	?	?	?
Cc1cc2[nH]c3c(c[n+](C)c4ccccc34)c2cc1C	1.6µM*	-102%	-99*	?	21µM*	?
COc1cccc(/C=C2\NC(=O)NC2=O)c1O	16%	-8%	-50*	10%	7%	6%
CCc1ccc2nc(NC(=O)c3ccc(N4C(=O)CCC4=O)cc3)sc2c1	-11%	-27%	-1	-2%	-2%	2%
CC(C)CN(C)c1ccc(/C=C2\C=Cc3ccccc32)cc1	2.5µM*	2.8µM*	nt	nt	nt	nt
CC(C)c1ccc(Nc2c(-c3ccccn3)nc3ccccn23)cc1	2.1µM*	9.2µM*	nt	nt	nt	nt
O=C(Cn1c(=O)[nH]c2ccsc2c1=O)N1CCN(c2ccc(F)cc2)CC1	?	-24%	3	-13%	-11%	4%
O=C(NNc1c([N+](=O)[O-])cc(C(F)(F)F)cc1[N+](=O)[O-])c1ccco1	23µM*	26µM*	0	21µM*	?	-14%
CCCCN(C)CCCNC(=O)Cn1ncc2c3ccccc3n(Cc3ccccc3F)c2c1=O	13µM*	13µM*	nt	nt	nt	nt
CCc1nc2ccc(C(=O)NCCCN3CCCC3=O)cn2c1N(CC)C(=O)NCCc1ccccc1	-4%	-16%	-19	-5%	4%	nt
SMILES	DT40 TDP1 no CPT	TDP1 cell CPT	IL-1B inflam inh	HT1080NT lethal	HT1080 IDH1KD tx	uPA surface inh
COc1ccc(-c2cc3nc4c(c(N5CCC6(CC5)OCCO6)n3n2)CCC4)cc1	26µM*	13µM*	-13	-3%	-4%	8%
CC(C)c1ccc(OC(=O)c2cccc(S(=O)(=O)N3CCN(C)CC3)c2)cc1	18µM*	?	i	-18%	-17%	-2%
Cc1cc2ccccc2cc1C(=O)c1ccccc1	-22%	4%	43	-18%	-15%	-1%
CC(C)c1nc(SCC(=O)Nc2ccc(N(C)C)cc2)c2ccccc2n1	?	23µM*	-22	-29%	?	?
O=C(O)c1cccc(-n2nc(-c3ccc(Cl)c([N+](=O)[O-])c3)c3ccccc3c2=O)c1	2%	?	-69*	-10%	-27%	3%
CCOC(=O)Cc1csc(NC(=O)Cc2ccccc2)n1	?	22%	6	-7%	12%	2%
CCOc1ccc(S(=O)(=O)N(C)c2ccc(OCC(=O)Nc3nc(-c4cc(OC)ccc4OC)cs3)cc2)cc1	-1%	?	-5	-1%	-1%	5%
c1ccc(-c2cc3c(N4CCCC4)ncnc3s2)cc1	21µM*	?	-3	23%	9%	-9%
Cc1ccc(CN2CCSc3ccc(C(=O)N4CCN(c5ccc(Cl)cc5)CC4)cc32)cc1	21µM*	15µM*	nt	nt	nt	nt
CCc1nc(SCC(=O)c2ccc3c(c2)OCCO3)c2ccccc2n1	?	?	-63*	?	?	-7%
N=c1c(S(=O)(=O)c2ccc(Br)cc2)cc2c(=O)n3ccccc3nc2n1C1CCCCC1	?	?	5	-3%	-2%	-9%
CCOC(=O)Cn1c(S(=O)(=O)Cc2ccccc2Cl)nc(-c2ccccc2)c1-c1ccccc1	15µM*	16µM*	-8	?	?	nt

Screening data: PubChem BioAssay, National Center for Advancing Translational Sciences (NCATS)
